Screening results as filed in PubChem BioAssay.
The sample as a whole holds a higher share of hits than the screen did.
Pf Dd2 inh: inhibitors of Plasmodium falciparum Dd2 growth; Potency, µM (highest dose often 28.9 µM), for inactives: top-dose activity, negative = inhibition, usual class: inhibitors; actives 4.3% (n = 120,000); P. falciparum Dd2 growth, SYBR Green, 72 h; AID 1347417; active means well fitted inhibition curve with a large enough effect;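 further: plate controls were DMSO vehicle for no effect and reference drug for full effect; nearly all actives have a fitted effect of over 65% in size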
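Infected erythrocytes (Dd2, 0.3% parasitemia, 2.5% hematocrit final) are added to compound in RPMI-1640/Albumax II medium, grown 72 h at 37C in low oxygen, then lysed with saponin/Triton-X containing SYBR Green and read by fluorescence.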
* hit, by the source's call; i = inactive; [ ] = remark or other dose. Potency means the concentration at half of the fitted maximal effect.

SMILES | Pf Dd2 inh
COc1ccc(-c2cc(N3CCCC(NC(=O)c4cc(C)cc(C)c4)C3)n[nH]2)cc1 (stereo not drawn) | 8.9µM*
O=C(NC1CC1)c1ccccc1OC1CN(Cc2cccc(C(F)(F)F)c2)C1 | -24%
Cc1ccc(C2C=C(c3ccc(F)cc3)Nc3nc(CCCO)nn32)cc1 (stereo not drawn) | 8.9µM*
Cc1ccc(NC(=O)c2ncn(-c3ccccc3)n2)cc1Cl | 9%
CCOCCn1ccc2c(OCC(=O)Nc3cc(C(F)(F)F)ccc3Cl)cccc2c1=O | 43%
Cc1ccc(C2Cn3nnc(C(=O)N4CCC(C(=O)NCc5cccc(Cl)c5)CC4)c3CO2)cc1 (stereo not drawn) | i
CC(C)NC(=O)C[C@@H]1O[C@H](CNCc2ccc(F)cc2)[C@@H](O)[C@H]1O | 3%[44.1 µM]
Cc1ccc(C(=O)N2CCCN(C(=O)C3CC3)c3ccccc32)cn1 | 13%
Cc1ccc(-n2cc(CN(C)C(C)C(=O)N(C)C)c(-c3cccc(C)c3)n2)cc1 (stereo not drawn) | 4µM*
CCC(=O)Nc1ccc(C2(C(=O)N3CCN(c4ccccc4F)CC3)CCC2)cc1 | -10%
Fc1ccc(-c2cnc3n2C[C@H](CNCc2ccccc2Cl)OC3)cc1 | -2%[44.1 µM]
O=C(NC1CC(c2cc(=O)[nH]c(C3CC3)n2)C1)c1ccc2c(c1)CCCO2 (stereo not drawn) | -21%
CCn1ccc(C(=O)N2CCc3nnc([C@@H]4C[C@@H](O)CN4C(C)C)n3CC2)n1 | 21%
COC[C@H]1CCCN1[C@@H]1[C@H](O)[C@H](CO)O[C@@H]1CN(Cc1cccc(Cl)c1)Cc1cccc(Cl)c1 | 0.71µM*
COc1ccc(N2CCN(C(=O)CSCc3ccc(C)cc3)CC2)cc1 | -15%
COCCN1CCCN(C(=O)C2CCC2)c2ccccc21 | i
O=C(CCCc1ccccc1)N1CCN(c2cc(-c3ccccc3)[nH]n2)CC1 | i
C[C@@H]1CCC[C@H](C)N1CC(=O)N1CCn2nc(Cc3ccccc3)cc2C1 | 11µM*
COc1ccccc1CN1CC(c2noc(-c3sccc3C)n2)CC1=O (stereo not drawn) | i
COc1cc2c(cc1OC)C(CNC(=O)CC(C)C)N(C(=O)Nc1cccc(F)c1)CC2 (stereo not drawn) | i
CCOc1ccccc1NS(=O)(=O)c1c(-c2ccc(C)cc2)csc1C(=O)OC | 10µM*
Cc1cccc(NC(=O)CSc2nc3c([nH]c4ccccc43)c(=O)n2C)c1 | 4%
c1ccc(CCCN2CC[C@H](c3nc4ccccc4[nH]3)C2)cc1 | i
COC(=O)CNC(=O)C1CCCN1c1nc2ncccc2o1 (stereo not drawn) | -2%[44.1 µM]
COCCn1nnnc1C1CC2(CCOCC2)C(=O)N1CCc1ccc(OC)c(OC)c1 (stereo not drawn) | 3%
SMILES | Pf Dd2 inh
CCS(=O)(=O)N1CCc2cc(C(=O)NCc3ccccc3OC)ccc21 | -10%
Cc1ccc(NCc2cccn2-c2nnc(N3CCC(C(=O)NCc4ccc(OC(C)C)cc4)CC3)s2)cc1 | -28%
CCOC(=O)c1ccc(NC(=O)CSc2nc3c(c(=O)[nH]2)CN(Cc2ccccc2)CC3)cc1 | -10%
COc1ccc(NC(=O)CSc2nc3ccccc3c(=O)n2CCC(=O)NC2CCCCC2)c(OC)c1 | i
Oc1ccccc1CN1CCNc2cnc(OCc3cccnc3)cc2C1 | i
CCN(CC)Cc1cc(C(=O)N2Cc3[nH]cnc3CC2C(=O)O)c(C)o1 (stereo not drawn) | 0%
CN1C(=O)C2(CCCN(C(=O)c3ccc(Cl)cc3)C2)Cc2ccccc21 (stereo not drawn) | 11%
COCCNC(=O)c1cc(C2CC2)nc2c1c(C1CCCN1)nn2-c1ccccc1 (stereo not drawn) | 11µM*
Cc1cccc(N2CCN(C(=O)c3ccc4c(c3)N(Cc3cccc(Cl)c3)C(=O)c3ccccc3S4=O)CC2)c1C (stereo not drawn) | -7%
O=C(NCCc1ccncc1)C1CN(C(=O)c2c(F)cccc2F)CC12CCOCC2 (stereo not drawn) | 12%
CCOC(=O)C[C@@H]1C[C@@H](C(C)C)[C@H](CNS(=O)(=O)c2ccc(OC)cc2)C=C1C | -19%[44.1 µM]
CCOc1ccccc1C(=O)Nc1ccc2nc3c(c(Nc4ccc(OC)c(OC)c4)c2c1)CCCC3 | 1.1µM*
C=CCn1cc2c3c(cccc31)[C@H](CC(C)C)N[C@H](C(=O)NCc1ccc(OC)cc1)C2 | i
O=C(Cc1ccsc1)N1CC(Oc2ccccc2-c2nc(-c3ccccc3)no2)C1 | 13µM*
CCc1ccc(C2CC(=O)Nc3c2c(C)nn3-c2nc(C)cc(C)n2)cc1 (stereo not drawn) | 11µM*
Cc1noc(C)c1-c1cc(-c2ccc3c(c2)C(=O)NC3)cn2cncc12 | i
COc1ccc(OC)c(S(=O)(=O)N2CCC(OC3CCN(C)CC3)CC2)c1 | i
COc1cccc(C(=O)NCc2nnc3c(-c4nc(C)no4)cccn23)c1 | -30%
CC(c1ccc(-c2ccc(CO)cc2CO)cc1)N1CCCC1 (stereo not drawn) | -1%
COC(=O)[C@@H]1C[C@H](NC(=O)c2cccc(NC(=O)c3ccco3)c2C)CN1C | 14%
COc1ccc(NC(=O)Cn2c(=O)n(CC(=O)NCCc3ccccc3)c(=O)c3ccccc32)cc1 | 19%
COc1ccc(CN2CCC3(CC2)C(=NC2CCCCC2)NC(=O)N3c2cccc(OC)c2)cc1 | -15%
COc1ccc(-c2cc(C[C@H]3CNCC[C@H]3CC(=O)NC(C)(C)C)no2)cc1 | i
Cc1cn2nc(C(=O)NCc3ccccc3C)cc2c(=O)[nH]1 | 25%
Cc1cccc(NC(=O)Cn2c(=O)n(CC3CCC(C(=O)NCCc4ccccc4)CC3)c(=O)c3ccccc32)c1C (stereo not drawn) | i
SMILES | Pf Dd2 inh
COc1ccc2nc3n(c2c1)[C@@H](CNCc1ccc(C(=O)O)cc1)COC3 | 13%[44.1 µM]
CC(C)(C)CC(=O)N1CCN(c2nc(-c3ccccc3)nc3c2CCC3)CC1 | -10%
Cc1cccc2c1N(Cc1ccccc1OCCC(C)C)C(=O)C2=O | 10µM*
O=C(CSc1oc(-c2ccc(F)cc2)nc1S(=O)(=O)c1ccccc1)NC1CCCCC1 | 16%
CC(=O)Nc1ccccc1-c1c(C)nn2c1N(Cc1ccccc1)CCC2 | i
COc1ccc(C(=O)NC2CCN(c3cc(-c4ccc(F)cc4)[nH]n3)CC2)cc1 | i
Cc1cccc(C)c1OCC(=O)N(Cc1ccco1)Cc1ccco1 | 14%
CN1C[C@@H](NC(=O)c2cccnc2)C[C@H]1c1nc(-c2ccncc2)no1 | -28%[44.1 µM]
Cc1coc2c(C)c3oc(=O)c(CCC(=O)NCCc4ccccc4F)c(C)c3cc12 | i
CS(=O)(=O)N1CCOc2ccc(CCC(=O)NC3CCCc4ccccc43)cc2C1 (stereo not drawn) | -2%
CN(C)Cc1cc(CC2(NCc3cccc4c3OCO4)COC2)no1 | -20%[44.1 µM]
Cc1cc(C)n(C(C)C(=O)N2CCn3nc(Cc4ccccc4)cc3C2)n1 (stereo not drawn) | -28%
O=C1CCC(C(=O)N2CCSCC2)CN1CCc1cccc(F)c1 (stereo not drawn) | 0%
Cc1cc(N2CCN(Cc3nc(-c4cccc(Cl)c4)no3)CC2)cc(C)n1 | 10µM*
CCOC(=O)N1CCc2c(sc(NCc3ccc(N(CC)CC)cc3)c2C(=O)Nc2cc(OC)ccc2OC)C1 | 7.9µM*
COc1ccc(N2CC(NC(=O)C3CCCC3)CC2=O)cc1OC (stereo not drawn) | 8%
